# Data taken from PubChem BioAssay (NCI).
# This is part of a sample that, as a whole, favours compounds with a hit. Of some 83,000 tested, about 20% had one in any assay.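 Compound tested at a single concentration for 48 hours in 96-well plates; a percent growth value below 10 was scored as active.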 Values without a mark were called inactive. Activity calls are given as the source filed them.
# Test system: RPMI-8226 leukemia
# Assay: NCI-60 one-dose screen, 48 h (100 = growth as untreated, 0 = no growth, -100 = all killed)
# Conditions: 10 µM unless noted
# Method: Growth inhibition of the RPMI-8226 human tumor cell line is measured as a screen for anti-cancer activity. Cells are grown in 96 well plates and exposed to the test compound for 48 hours. Compounds are tested at a single concentration, which is 10^-5 M for most compounds. The reported endpoint is percent growth (GI% or GIPRCNT), where numbers from 0 - 100% represent growth inhibition, and numbers from -100% - 0 represent cell death. For example, a value of 40 represents 60% growth inhibition. A value of 0 means no net growth occurred over the course of the experiment. A value of -40 indicates 40% of cells at the beginning of the experiment died by the end of the experiment. A value of -100 means all cells are dead at the end of the experiment.
# NCI-60 Human Tumor Cell Lines Screen was performed using the standard one-dose NCI protocol, which is described in more detail at https://dtp.cancer.gov/discovery_development/nci-60/default.htm.
# Compounds with GIPRCNT values below 10 were considered active. Activity score was based on GIPRCNT using the following formula: […]
# Score is 0 for GIPRCNT values of 100 or above, 50 for GIPRCNT values of 0, and 100 for GIPRCNT values of -100.
row,Compound,growth
1,CC1=CC(=Nc2ccc(N(C)C)cc2)C=C(C)C1=O,39.7%
2,C=C(c1ccc(N(C)C)cc1)c1ccc(N(C)C)cc1,7.06% (active)
3,Cc1ccc(S(=O)(=O)NC(=O)NCCSSCCNC(=O)NS(=O)(=O)c2ccc(C)cc2)cc1,99.8%
4,FC(F)(F)c1cc(NC2=NCCN=C(Nc3cc(C(F)(F)F)cc(C(F)(F)F)c3)SS2)cc(C(F)(F)F)c1,6.78% (active)
5,ClCC(Cl)[C@@H]1CC2C=CC1C2 (stereo not given in full),104%
6,CCCCn1cnc2c(=O)[nH]cnc21,108%
7,CCOC(=O)c1ccc(Nc2sc(C(=O)c3ccc(Br)cc3)c(N)c2C#N)cc1,18.7%
8,NC(=S)N/N=C/c1ccc(OC(=O)COc2ccccc2)cn1,55.2%
9,O=C(O)c1ccc(OCc2ccccc2)cc1,97.5%
10,Cc1cc(C(=O)NN)c(C#N)c(=O)[nH]1,91.2%
11,O=S(=O)(O)c1ccc(O)c(C2CCCCC2)c1,105%
12,Cc1cc(Cc2ccccc2)c(O)c(Cc2ccccc2)c1,103%
13,CCCCCC/C=C\CCCCCCCCCc1cc(O)cc(OC)c1O,-7.09% (active)
14,COc1ccc(-c2csc(NC(=O)Nc3nc(-c4ccc(OC)cc4)cs3)n2)cc1,69.5%
15,CC1CCC(C)(C)c2ccccc21 (stereo not given),117%
16,O=S(Cc1ccccc1)/C(=C/NC(=S)Nc1cc(Cl)ccc1Cl)c1ccccc1 (stereo not given),102%
17,Cc1cc(C)cc(OCC(=O)O)c1,108%
18,NS(=O)(=O)c1cc(=O)[nH]c(=O)[nH]1,118%
19,CCN(CC)CCN1CNC(=S)NC1,99.2%
20,OC(CBr)CCBr (stereo not given),98.8%

row,Compound,growth
1,CC1(C)CC(=O)C=C(N)C1,178%
2,O=S(Cc1ccccc1)/C(=C/NC(=S)Nc1ccccc1)c1ccccc1 (stereo not given),103%
3,O=C(NCc1ccccc1)c1cccc([N+](=O)[O-])c1,91%
4,CN(CCCN(C)CCC1CCCCC1)CCC1CCCCC1,43.6%
5,Cc1cc(Cl)cc(Cc2cc(Cl)cc(C)c2O)c1O,-22.8% (active)
6,CC(=O)N(C)N=Nc1ccc(C)cc1,102%
7,O=C1C=C(c2ccccc2)C(O)(c2ccccc2)C1 (stereo not given),98.1%
8,CC(=O)NC(CCC(=O)c1ccccc1)C(=O)O (stereo not given),91.4%
9,CCCCNc1ccc(-c2ccc(NCCCC)cc2)cc1,61.8%
10,N#C/C(=C\NC(=S)N=Nc1c(O)[nH]c2ccccc12)c1nc2ccccc2s1,97%
11,Cc1ccc(O)c(N)c1,55.7%
12,NNC(=O)c1ccccc1N,88.9%
13,COc1cc2c(c(OC)c1OC)-c1ccc(SC)c(=O)cc1[C@@H](NC1OC(CO)C(O)C(O)C1O)CC2 (stereo not given in full),19.7%
14,CCN(C(=O)Nc1ccccc1Cl)c1ccccc1,107%
15,C=C1C(=O)C2CCN1CC2,93.8%
16,COC1CC(OC(=O)c2ccc([N+](=O)[O-])cc2)C(COC(=O)c2ccc([N+](=O)[O-])cc2)O1 (stereo not given),101%
17,c1ccc(Oc2c3ccccc3nc3ccccc23)cc1,-20.9% (active)
18,CSCC[C@@H]1C(=O)N(C)[C@H](C(C)(C)C)N1C(=O)c1ccccc1,117%
19,Cc1ccc(N2C(=O)c3cccc4c(N)c(S(=O)(=O)O)cc(c34)C2=O)cc1,104%
20,O=C1NC(=O)/C(=C\c2ccncc2)N1,103%
